Rows were chosen to be rich in hits. Some 31% of all compounds tested hit in one or more screens of this group.
CYP2C9 inh: blocks human cytochrome P450 2C9; 96,000 tested, 20% active; inhibition, % at 5 µM; AID 777; CYP2C9 Supersomes, luciferin-H conversion, luminescence; P11712;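 active means blocking of liver enzyme CYP2C9 beyond about 50% at 5 µM, limit read from the data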
CYP2C19 inh: blocks human cytochrome P450 2C19. P33261. CYP2C19 Supersomes, luciferin-H EGE luminescence, 30 min. inhibition, % at 5 µM. 96,000 tested, 21% active;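 active means CYP2C19 inhibition above a set limit at 5 µM in the primary screen, cut at about 50% in these data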;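 further: plate controls were negative control wells for no effect and 2.5 mM tranylcypromine positive control for full effect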
CYP2C19 activ: cytochrome P450 2C19 (human) activation. AID 1025. 96,000 tested, under 10 active. recombinant CYP2C19, luciferin-H EGE luminescence; hits give high values; 0 = fully inhibited enzyme, 1 = untreated enzyme. activation factor at 5 µM. P33261;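 active means activation factor of at least 2 at 5 µM in the primary screen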;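 further: 0 = wells with 2.5 mM tranylcypromine and 1 = vehicle-only wells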
PLAP act: activates human placental alkaline phosphatase; purified PLAP enzyme, luminescent substrate read-out; hits give high values; activation fold at 20 µM; 96,000 tested, 1.2% active; P05187; in the data active means activation fold above about 2
Target sequence (P05187 whole entry, looked up): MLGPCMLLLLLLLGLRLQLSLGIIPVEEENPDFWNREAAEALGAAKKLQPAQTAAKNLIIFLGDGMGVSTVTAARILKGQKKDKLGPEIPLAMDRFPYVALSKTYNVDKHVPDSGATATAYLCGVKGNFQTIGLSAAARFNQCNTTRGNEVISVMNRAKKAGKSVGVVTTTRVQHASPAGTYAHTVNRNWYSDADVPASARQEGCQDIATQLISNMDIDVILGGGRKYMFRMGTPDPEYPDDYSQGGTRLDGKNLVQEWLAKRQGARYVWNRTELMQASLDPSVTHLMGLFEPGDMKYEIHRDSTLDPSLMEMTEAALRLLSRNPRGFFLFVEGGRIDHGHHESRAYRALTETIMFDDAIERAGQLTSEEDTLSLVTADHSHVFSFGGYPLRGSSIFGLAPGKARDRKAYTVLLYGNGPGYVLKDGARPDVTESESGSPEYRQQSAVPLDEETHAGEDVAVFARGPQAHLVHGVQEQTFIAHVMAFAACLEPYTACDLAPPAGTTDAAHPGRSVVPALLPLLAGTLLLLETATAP
CYP2C9 act: activators of human CYP2C9. P11712. recombinant CYP2C9, luciferin-H conversion, luminescence; hits give high values; factor 1 = untreated enzyme, 0 = blocked. activation factor at 5 µM. 96,000 tested, 1.4% active;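 active means activation factor of 2 or more for CYP2C9 at a 5 µM dose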;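 further: 0 = sulfaphenazole-blocked wells and 1 = vehicle-only wells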
The depositor's hits bear a star.

SMILES	CYP2C9 inh	CYP2C19 inh	CYP2C19 activ	PLAP act	CYP2C9 act
CCOc1ccc(N2C(=O)Nc3ccccc3C2(O)C(=O)NCc2ccc3c(c2)OCO3)cc1 (stereo not drawn)	-141.4	18.8	0.8	0.8	2.4*
NC(=O)NC(c1ccccc1)c1ccccc1	28.5	80.0*	0.2	1.1	0.7
COCC(=O)Nc1cc([N+](=O)[O-])ccc1C	9.4	0.0	1	0.9	0.9
Cc1ccc(-n2c(-c3c(-c4ccccc4)noc3C)n[nH]c2=S)cc1	67.5*	61.7*	0.4	2.1*	0.3
CCOC(=O)Cc1csc(NC(=O)c2c(-c3c(F)cccc3Cl)noc2C)n1	70.5*	51.4*	0.5	1.4	0.3
Cc1ccccc1C(C(=O)NCc1ccccc1)N(Cc1ccco1)C(=O)c1ccccn1 (stereo not drawn)	33.9	53.5*	0.5	1.4	0.7
c1ccc(-n2cnc3cc(NCc4ccccn4)ccc32)cc1	73.6*	84.8*	0.2	1.3	0.3
O=S(=O)(NCC1CCCO1)c1cccc(S(=O)(=O)N2CCCC2)c1 (stereo not drawn)	0.8	7.6	0.9	1.1	1
O=C(c1ccncc1)N1CCN(C(=O)c2ccncc2)CC1	-16.1	16.4	0.8	1.3	1.2
CC(C)NC(=O)c1cc(C(=O)c2cc(Cl)ccc2O)coc1=N	33.9	68.9*	0.3	1.1	0.7
CCOc1ccccc1NC(=O)c1ccc(S(=O)(=O)N2CCOCC2)cc1	-26.9	3.9	1	1	1.3
COc1ccccc1-c1cc(C(=O)N2CCc3ccccc3C2)c2ccccc2n1	63.7*	47.7	0.5	1.2	0.4
CCN1CCN(C(=O)c2cnn3c(C(F)F)cc(-c4ccc(C)cc4)nc23)CC1	10.5	8.1	0.9	1.6	0.9
CC1(C)N=C(c2cccc(F)c2)C(=O)N1	10.6	60.2*	0.4	0.9	0.9
O=C(NCc1ccco1)c1cccc(N2CCCC2=O)c1	37.8	21.7	0.8	1.1	0.6
Cc1ccc(Cl)cc1N1CCN(C(=O)c2ccc(CN3CCOCC3)cc2)CC1	66.7*	59.5*	0.4	1.6	0.3
COC(=O)c1cn(-c2ccccc2)nc1-c1ccccc1	20.8	16.1	0.8	0.8	0.8
NS(=O)(=O)c1ccc(NC(=O)CSC2CCCCC2)cc1	11.8	3.7	1	0.9	0.9
CCCn1c(SCC(N)=O)nnc1-c1ccco1	6.4	0.4	1	1	0.9
COc1ccc(Br)cc1CNC(=O)CCc1nc(-c2ccccc2F)no1	56.8*	65.4*	0.3	1	0.4
COCCn1c(SCCCc2ccccc2)nc2c1c(=O)[nH]c(=O)n2C	59.3*	43.4	0.6	1.2	0.4
Cc1cc(-c2[nH]nc3c2C(c2cccc(O)c2)C(C#N)=C(N)O3)c(C)s1 (stereo not drawn)	51.0*	87.7*	0.1	1.7	0.5
COc1ccc(/C=N/NC(=O)c2cccc([N+](=O)[O-])c2)cc1OC(=O)c1ccc(C)cc1	53.8*	35.8	0.6	1	0.5
N#CC1=C2SCC(O)(c3ccccc3)N2C(=O)CC1c1ccccc1F (stereo not drawn)	98.6*	100.3*	0	1.4	0
c1ccc2c(c1)oc1c(Nc3ccc4c(c3)OCCO4)ncnc12	-6.5	19.5	0.8	0.9	1.1
SMILES	CYP2C9 inh	CYP2C19 inh	CYP2C19 activ	PLAP act	CYP2C9 act
COc1ccc(C(=O)N2CCC(C(=O)O)CC2)cc1	8.2	3.0	1	1.1	0.9
O=S(=O)(CCSc1ccccn1)c1nc2ccccc2s1	-43.0	44.6	0.6	0.8	1.4
CC1(C)Cc2c(C#N)c(SCc3ccccc3)nc(N3CCOCC3)c2CO1	88.2*	23.2	0.8	1.2	0.1
CON/C=C(\C=Nc1ccc(Cl)cc1)c1ncc(C(F)(F)F)cc1Cl	-6.6	-13.3	1.1	0.8	1.1
CCOC(=O)C1=C(C)NC2=C(C(=O)CCC2)C1c1cn(Cc2ccc(Cl)cc2Cl)nc1-c1ccccc1 (stereo not drawn)	82.9*	51.0*	0.5	1.7	0.2
Cc1ccc(SC(C)C(=O)Nc2ccc(S(=O)(=O)N3CCOCC3)cc2)cc1 (stereo not drawn)	60.5*	36.7	0.6	1.2	0.4
CCCOC(=O)c1ccc(OCC(O)CN2C(=O)NC(C)(C)C2=O)cc1 (stereo not drawn)	0.6	13.3	0.9	1	1
CC(=O)c1ccc(OCC(O)CN(C)Cc2cccs2)cc1 (stereo not drawn)	-1.6	18.7	0.8	0.9	1
O=C(c1nnc(-c2ccncc2)o1)c1ccccc1Cl	38.4	83.6*	0.2	0.9	0.6
CCOC(=O)c1nn(-c2ccccc2F)c(C)c1C(C)=O	5.0	98.3*	0	1	0.9
COc1ccc(S(=O)(=O)N(Cc2cc3ccc(OC)cc3[nH]c2=O)CC2COCCO2)cc1 (stereo not drawn)	74.8*	30.1	0.7	1.7	0.3
CCN(CC)CCCN1C(=O)C(=O)/C(=C(/O)c2ccccc2)C1c1cc(OC)ccc1OC (stereo not drawn)	0.7	1.0	1	1	1
CC(C)(C)OC(=O)N1CC2Cc3[nH]c(=O)ccc3C(C2)C1 (stereo not drawn)	-2.8	17.8	0.8	1	1
CC1CN(S(=O)(=O)c2ccc(Cl)c(C(F)(F)F)c2)CC(C)O1 (stereo not drawn)	-129.7	22.4	0.8	1.1	2.3*
COC(=O)c1c(C)[nH]c(C(C)=O)c1C	54.8*	44.5	0.6	1.1	0.5
O=C(NC1CCCC1)c1ccc(CSCc2ccccc2F)o1	86.5*	92.5*	0.1	1.2	0.1
CCn1c(N2CCC(Cc3ccccc3)CC2)nc2c1c(=O)[nH]c(=O)n2C	53.7*	77.4*	0.2	1.3	0.5
CSCCC(NC(=O)OC(C)(C)C)C(=O)NC(CC(C)C)C(N)=O (stereo not drawn)	1.1	4.8	1	0.9	1
CCCCCCNS(=O)(=O)c1ccc(Cl)s1	85.9*	98.2*	0	0.5	0.1
C=C(C)CC1N(c2cccc(OC)c2)C(=O)[C@@H]2C(C(=O)O)[C@H]3C=C[C@@]12O3 (stereo partly drawn)	-18.6	0.2	1	1.3	1.2
CC(=O)Nc1ccc2c(c1)C(=O)N(C1CCCCC1)C2=O	14.4	-7.0	1.1	0.8	0.9
CC(C)C(NS(=O)(=O)c1ccc(Br)s1)C(=O)O (stereo not drawn)	-10.5	-6.2	1.1	1.1	1.1
O=C(NCCc1ccccc1)c1cccnc1	-4.6	-0.6	1	0.9	1
O=C(N/N=C/c1cccc(OCc2ccccc2)c1)c1cccs1	83.2*	26.4	0.7	0.7	0.2
COCC(C)NCc1ccccc1C (stereo not drawn)	80.0*	26.0	0.7	0.8	0.2
Cc1ccc(Cl)cc1N1CCN(CC(=O)Nc2ccc3[nH]c(=O)[nH]c3c2)CC1	-21.3	13.3	0.9	0.9	1.2
CCOC(=O)Cc1csc(NC(=O)c2ccc3c(c2)OCO3)n1	36.3	3.7	1	0.9	0.6
CCOC(=O)CCCCC(=O)c1[nH]c(=O)[nH]c1CSc1nc(C)cc(=O)[nH]1	8.3	3.1	1	2.2*	0.9
